dFosB act: enhances mouse delta FosB homodimer DNA binding | activation, % at 25 µM | hit rate 0.99% among 340,000 | P13346 | AID 493131 | purified delta FosB, TAMRA-CDK5 oligo fluorescence polarization; percent of positive-control signal above neutral wells;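 active means mean activation above about 17%, with every replicate also reaching it, limit read from the data, passing the limit was not always enough; inconclusive means only one of the two conditions met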
Target sequence (P13346 whole entry, looked up): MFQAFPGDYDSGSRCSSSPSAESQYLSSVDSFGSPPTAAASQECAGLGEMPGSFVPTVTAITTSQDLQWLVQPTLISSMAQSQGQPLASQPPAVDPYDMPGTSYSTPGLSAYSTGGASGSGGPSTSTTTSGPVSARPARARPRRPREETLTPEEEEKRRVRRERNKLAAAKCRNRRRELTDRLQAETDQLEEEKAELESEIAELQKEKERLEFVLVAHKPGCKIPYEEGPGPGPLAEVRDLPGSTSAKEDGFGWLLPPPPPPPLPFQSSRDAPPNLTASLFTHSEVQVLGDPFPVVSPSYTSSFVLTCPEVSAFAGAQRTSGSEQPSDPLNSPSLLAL
RAD52 anneal inh: inhibitors of human RAD52 DNA annealing | hit rate 0.46% among 360,000 | inhibition, % at 18.7 µM | recombinant RAD52 DNA annealing, FRET fluorescence;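 active means every replicate showing at least 50% inhibition; inconclusive means mean inhibition at least 50% but not in every replicate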
Target sequence (P43351 whole entry, looked up): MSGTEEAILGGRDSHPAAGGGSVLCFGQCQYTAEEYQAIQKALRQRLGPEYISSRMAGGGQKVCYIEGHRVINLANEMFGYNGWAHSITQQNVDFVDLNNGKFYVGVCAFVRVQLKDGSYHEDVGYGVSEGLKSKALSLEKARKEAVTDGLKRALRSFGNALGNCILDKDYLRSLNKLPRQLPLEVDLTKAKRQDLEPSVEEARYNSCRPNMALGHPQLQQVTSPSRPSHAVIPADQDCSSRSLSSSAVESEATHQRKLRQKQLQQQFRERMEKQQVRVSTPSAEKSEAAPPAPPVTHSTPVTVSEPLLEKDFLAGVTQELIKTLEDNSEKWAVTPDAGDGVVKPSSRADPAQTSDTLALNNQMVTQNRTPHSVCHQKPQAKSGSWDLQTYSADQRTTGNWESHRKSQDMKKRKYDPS
INS-1E GSIS act: GLuc luminescence reporter in INS-1E cells, primary screen for activators of glucose-dependent secretion of insulin. activation, % at 16.6 µM. INS-1E GLuc reporter insulin secretion, 2-3 h. AID 743287. hit rate 0.61% among 370,000;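 active means lowest replicate activation of at least 40%, so every replicate reaches that level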
DENV2 CPE: DENV2-induced cell death inhibition. DENV2-infected cells, cytopathic effect rescue, plate reader. CPE inhibition, % at 9.99 µM. hit rate 1.7% among 350,000; in the data active means CPE inhibition above about 20%, passing the limit was not always enough; inconclusive means no clear call, values can overlap the other calls; tested in BHK-21 cells
AF4-AF9 inh: MLL-AF4/AF9 protein interaction inhibition | P42568 | AlphaScreen, biotin-AF4 peptide binding to FLAG-AF9 | inhibition, % at 10 µM | hit rate 0.47% among 350,000 | AID 651704;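 active means every replicate reaching a set inhibition limit, whatever the replicate mean, cut at about 25% in these data; inconclusive means mean inhibition reaches that limit but some replicates miss it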
RAD54 inh: blocks human RAD54 Holliday junction branch migration; Q92698; FAM/BHQ fluorescence; inhibition, % at 10.4 µM; hit rate 0.14% among 360,000;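 active means mean normalized replicate activity at least 40 and at least half of replicates scoring 40 or more; inconclusive means only one of the two criteria met; inactive means mean below 40 and under half of replicates reaching 40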;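 further: inhibitors cause a drop in the FAM fluorescence signal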
Of the large screens only hits and unclear results are named; the others gave an inactive call. An excerpt weighted towards active compounds, which were near 3.1% of everything screened.

C[C@@H]1CN([C@@H](C)CO)C(=O)c2cc(C3=CCCC3)cnc2O[C@H]1CN(C)C(=O)NC1CCCC1	DENV2 CPE 31.3 (no result: dFosB act)
CC(=O)Nc1ccc(NC(=O)CSc2ncc(C(=O)Nc3ccc(F)cc3)c(=O)n2C)cc1	DENV2 CPE 30
O=C(c1ccccc1)N1CCN(C(=O)c2ccccc2)CC1	none (no result: RAD52 anneal inh, INS-1E GSIS act, DENV2 CPE)
CCS(=O)(=O)Nc1ccc2c(c1)C(=O)N(C)C[C@@H](OC)[C@@H](C)CN[C@H](C)CO2	DENV2 CPE 55 (no result: dFosB act)
COCCn1nnnc1C(c1cc2ccc(OC)cc2[nH]c1=O)N1CCN(C2CCCCC2)CC1 (stereo unspecified)	none (no result: RAD52 anneal inh, INS-1E GSIS act, DENV2 CPE, AF4-AF9 inh)
COc1ccc(C(=O)N/N=C(\C)CC(=O)Nc2ccc(N(C)C)cc2)c(OC)c1	DENV2 CPE 116
C[C@@H]1CN([C@H](C)CO)C(=O)Cc2cc(NC(=O)CCC(F)(F)F)ccc2O[C@@H]1CN(C)C(=O)Nc1ccc2c(c1)OCO2	none (no result: dFosB act)
C[C@@H]1CN([C@H](C)CO)C(=O)c2cc(/C=C/c3ccccc3)cnc2O[C@H]1CN(C)Cc1cncnc1	none (no result: dFosB act)
C[C@@H]1CN([C@H](C)CO)C(=O)c2cc(NC(=O)CCC(F)(F)F)ccc2O[C@@H]1CN(C)S(=O)(=O)c1ccc(Cl)cc1	none (no result: dFosB act)
Cc1noc(C)c1S(=O)(=O)Nc1ccc2c(c1)C(=O)N([C@@H](C)CO)C[C@@H](C)[C@@H](CN(C)Cc1ccc3c(c1)OCO3)O2	DENV2 CPE 32 (no result: dFosB act)
N#CCSc1nc2ccccc2c(=O)n1C1CCCCC1	INS-1E GSIS act 53 (no result: RAD54 inh)
CC1=C([C@H](O)CCc2ccccc2)[C@H](CO)n2c(=O)n(-c3ccccc3)c(=O)n2C1	DENV2 CPE 36 (no result: dFosB act, INS-1E GSIS act)
CCSc1nnc(NC(=O)c2cccc3ccccc23)s1	none
O=C(NC1CCN(Cc2ccccc2)CC1)c1ccc(CS(=O)c2ccc(F)cc2)o1 (stereo unspecified)	none
CNC[C@H]1OCCCC[C@H](C)Oc2ccc(NC(=O)Nc3c(C)noc3C)cc2C(=O)N([C@@H](C)CO)C[C@@H]1C	none (no result: dFosB act, RAD52 anneal inh, DENV2 CPE, AF4-AF9 inh, RAD54 inh)
CO[C@@H]1CN(C)C(=O)c2cc(NC(=O)C3CC3)ccc2OC[C@H](C)N(CC2CCCC2)C[C@H]1C	none (no result: dFosB act)
CCOc1ccc(S(=O)(=O)N2CCOCC2)cc1NC(=O)C1=COCCO1	INS-1E GSIS act 41.0
CN1C(=O)c2cc(NC(=O)c3ccc(F)c(F)c3)ccc2OC[C@@H]2O[C@H](CC(=O)N[C@@H]3CCN(Cc4ccccc4)C3)CC[C@@H]21	none (no result: dFosB act)
CC/C(=C(\c1ccc(O)cc1)c1ccc(OCCN(C)C)cc1)c1ccccc1	none (no result: INS-1E GSIS act)
CC(=O)c1ccc2c(c1)N(CCCN(C)C)c1ccccc1S2	none
CN1CCCCN2[C@@H](CO)[C@H](c3ccc(-c4ccccc4)cc3)[C@@H]2C1	DENV2 CPE 32 (no result: dFosB act)
COc1cc(NC(=O)c2ccccc2)ccc1NC(=O)c1cc2ccccc2o1	none
O=c1c2ccccc2sc2c(CO)ccc(NCCN3CCCCC3)c12	none (no result: INS-1E GSIS act, RAD54 inh)
CC(=O)Cc1nsc(NC(=O)c2ccc(-c3cccc(Cl)c3)o2)n1	INS-1E GSIS act 42
CNC[C@H]1Oc2ccc(NS(=O)(=O)c3ccccc3)cc2C(=O)N([C@@H](C)CO)C[C@H]1C	none (no result: dFosB act)
CC(C)Oc1ccc(S(=O)(=O)N2CCOCC2)cc1NC(=O)c1cc([N+](=O)[O-])ccc1N1CCOCC1	DENV2 CPE 72.1
COc1cc(OC)c(C(=O)OCCCOC(=O)c2cc(OC)c(OC)cc2OC)cc1OC	none
CCOc1nc(-c2ccccc2)c2cc(Br)ccc2n1	INS-1E GSIS act 47
O=C(CCc1c[nH]c2ccccc12)OCc1cccc([N+](=O)[O-])c1	DENV2 CPE 27
CN1C(=S)N(c2ccccc2)C(=O)/C1=C/c1cccs1	INS-1E GSIS act 68.5 (no result: RAD52 anneal inh, DENV2 CPE, AF4-AF9 inh, RAD54 inh)
OC(c1ccccc1)C(NCc1ccccc1)c1ccccc1 (stereo unspecified)	DENV2 CPE 21 (no result: dFosB act)
CC1=C(C(=O)N2CCOCC2)CC(CC(=O)NCCCN(C)C)C(=O)N1CCCN1CCCC1=O (stereo unspecified)	INS-1E GSIS act 41 (no result: dFosB act, RAD54 inh)
CCc1nnc(NC(=O)Nc2ccc(OC)cc2)s1	none (no result: RAD52 anneal inh, INS-1E GSIS act, DENV2 CPE, AF4-AF9 inh)
CCC(=O)Nc1ccc2c(c1)C(=O)N(C)[C@H]1CC[C@@H](CC(=O)NC3Cc4ccccc4C3)O[C@H]1CO2	none (no result: dFosB act)
C[C@@H]1CN([C@@H](C)CO)C(=O)c2cc(NC(=O)C3CC3)ccc2O[C@H]1CN(C)Cc1ccc(Oc2ccccc2)cc1	DENV2 CPE 33 (no result: dFosB act)
Cc1cc(NC(=O)CSc2nc3ccccc3c(=O)n2Cc2ccccc2)no1	none (no result: RAD52 anneal inh, INS-1E GSIS act, DENV2 CPE, AF4-AF9 inh)
c1ccc(-c2nc3ccccc3nc2-c2ccc(CN3CCC(c4nc5ccccc5[nH]4)CC3)cc2)cc1	none (no result: dFosB act, AF4-AF9 inh, RAD54 inh)
CO[C@H]1CN(C)C(=O)c2cc(NC(=O)Nc3ccc(F)cc3)ccc2OC[C@H](C)NC[C@H]1C	none (no result: dFosB act)
C[C@@H]1CCCCO[C@@H](CN(C)Cc2ccc3c(c2)OCO3)[C@@H](C)CN([C@H](C)CO)C(=O)c2cc(NS(=O)(=O)c3cccs3)ccc2O1	none (no result: dFosB act, RAD52 anneal inh, AF4-AF9 inh)
CCCCC(=O)Nc1cc([N+](=O)[O-])ccc1F	none (no result: RAD54 inh)
COC(=O)CCc1c[nH]c2ccc([N+](=O)[O-])cc12	none
COc1ccc(-c2ccc3c(c2)[C@H]2[C@H](CCN2S(=O)(=O)c2ccc(F)cc2)[C@H](CO)N3C)cc1	none (no result: dFosB act, RAD54 inh)
C[C@H](CO)N1C[C@H](C)[C@H](CN(C)C(=O)CCCN(C)C)OCCCC[C@H](C)Oc2ccc(NS(=O)(=O)c3cccs3)cc2C1=O	DENV2 CPE 55 (no result: dFosB act)
CC(=O)c1cccc(NC(=S)N2CCN(S(=O)(=O)c3ccccc3)CC2)c1	DENV2 CPE 69
O=C(c1ccccc1F)N1C[C@H]2[C@@H](c3ccccc31)[C@H](CO)N2C(=O)c1ccncc1	DENV2 CPE 22 (no result: dFosB act)
CC(C)C(NS(=O)(=O)c1ccc2c(c1)C(C)(C)C(=O)N2C)C(=O)NCc1ccccc1Cl (stereo unspecified)	DENV2 CPE 80 (no result: INS-1E GSIS act)
C[C@H](CO)N1C[C@H](C)[C@@H](CN(C)C(=O)Nc2ccc(F)cc2)Oc2ncc(C3=CCCC3)cc2C1=O	DENV2 CPE 26.6 (no result: dFosB act)
CN1C[C@@H]2[C@H](c3ccccc31)[C@@H](CO)N2Cc1ccccc1	DENV2 CPE 44.2 (no result: dFosB act)
Cn1c(=O)c2c(nc3n2CCCN3CCc2ccccc2)n(C)c1=O	INS-1E GSIS act 48
CCCN(C)C[C@@H]1OCCCC[C@H](C)Oc2ccc(NC(=O)C3CCCCC3)cc2C(=O)N([C@@H](C)CO)C[C@@H]1C	none (no result: dFosB act)
FC(F)(F)c1cc(CCN2CCNC[C@@H]2CC2CCCCC2)cc(C(F)(F)F)c1	INS-1E GSIS act active
COC(=O)C1=C(C)N(Cc2cccc(C(F)(F)F)c2)C(=NCc2ccc3c(c2)OCO3)NC1c1cccc(F)c1 (stereo unspecified)	INS-1E GSIS act 40.3, DENV2 CPE inconclusive (no result: dFosB act, AF4-AF9 inh, RAD54 inh)
OC[C@@H]1[C@@H](c2ccc(-c3ccc(F)cc3)cc2)[C@H]2CN(Cc3ccncc3)CCCCN12	none (no result: dFosB act)
COc1ccc(OC)c(C(=O)c2ccc([N+](=O)[O-])cc2)c1	INS-1E GSIS act 58, DENV2 CPE inconclusive

High-throughput results from PubChem BioAssay.
